Bioassay records: PubChem, National Center for Advancing Translational Sciences (NCATS)
A selection: hits, their analogues and other compounds. The true share with any hit is near 5.7%.
Nrf2 block: Nrf2 qHTS screen for inhibitors | Potency, µM (doses to about 46 µM), for the others: at the highest dose activity change, negative = inhibition, most hits filed as inhibitors | 2.1% of 360,000 active | A549 ARE-Fluc reporter, luciferase luminescence, 18-24 h; also: potency is read from the fitted curve at half-maximal effect; nearly all actives have a fitted effect of over 60% in size
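Two sequential reads on A549 ARE_Fluc cells exposed to compound for 18-24 h: a CellTiter-Fluor fluorescence read for viability, then a luciferase luminescence read for Nrf2/ARE activity.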
A549 viability: Nrf2 qHTS screen for inhibitors: counterscreen for cytotoxicity; A549 ARE-Fluc cells, CellTiter-Fluor viability, 18-24 h; Potency, µM (highest dose often 46 µM), inactives show top-dose activity change, negative = cytotoxicity, actives largely listed as inhibitors; 0.16% of 390,000 active; also: potency is read from the fitted curve at half-maximal effect
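A549 ARE-Fluc cells in 5% FBS OPTI-MEM, 5000 cells/well, rested 2 h then exposed to compounds in concentration-response for 18-24 h at 37 °C. Viability by CellTiter-Fluor fluorescence (Ex 405/Em 525) after 30 min; luciferase luminescence (BugLite, 15 min, RT) read afterwards.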
PI4K2A inh: qHTS for small molecular inhibitors of PI4K2A | Phosphatidylinositol 4-kinase type 2-alpha (Homo sapiens), Q9BTU6 | purified PI4K2A, ADP-Glo luminescence, 1 h; active compounds read low | activity change, negative = inhibition, % at 76.9 µM | 0.13% of 420,000 active; in the data active = activity change below about -50%; inconclusive = mostly about -30% to -49%;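 also: -100% = wells without enzyme as full effect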
Target sequence (Q9BTU6 whole entry, looked up): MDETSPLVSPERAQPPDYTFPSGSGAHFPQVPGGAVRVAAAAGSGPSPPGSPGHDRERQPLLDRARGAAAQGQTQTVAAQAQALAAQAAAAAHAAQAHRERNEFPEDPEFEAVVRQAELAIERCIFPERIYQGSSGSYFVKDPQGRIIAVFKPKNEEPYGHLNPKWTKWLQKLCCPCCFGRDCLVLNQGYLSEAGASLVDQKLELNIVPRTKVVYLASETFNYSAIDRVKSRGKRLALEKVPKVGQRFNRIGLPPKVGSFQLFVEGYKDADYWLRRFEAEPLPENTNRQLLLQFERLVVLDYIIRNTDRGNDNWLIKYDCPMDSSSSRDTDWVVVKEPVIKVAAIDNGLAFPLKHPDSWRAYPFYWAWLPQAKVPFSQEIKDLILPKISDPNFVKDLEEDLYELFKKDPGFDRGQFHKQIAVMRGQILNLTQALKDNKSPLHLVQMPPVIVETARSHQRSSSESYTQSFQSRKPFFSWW
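Compounds are screened against recombinant PI4K2A using PI as substrate and ATP, the latter dispensed at 300 microM. Reactions run one hour at ambient temperature before ADP-Glo detection; full inhibition defined by wells lacking enzyme.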
KB-V1 MDR tox: qHTS assay for MDR1-selective chemotherapeutics: Primary screen using the drug-selected MDR subline cells KB-V1. KB-V1 MDR cells viability, CellTiter-Glo, 72 h. Potency, µM (highest dose often 46.1 µM), hits mostly cytotoxic. 3.4% of 400,000 active; also: potency is read from the fitted curve at half-maximal effect; nearly all actives have a fitted effect of over 60% in size
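Drug-selected KB-V1 cells, grown in DMEM lacking phenol red with 10% FBS, receive compound titrations; after three days at 37 degrees C, surviving cell ATP is quantified by CellTiter-Glo luminescence and responses normalized and curve-fitted.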
KB-3-1 tox: qHTS assay for MDR1-selective chemotherapeutics: Primary screen using the parental adenocarcinoma cell KB-3-1; KB-3-1 viability, CellTiter-Glo ATP luminescence, 72 h; Potency, µM (series often up to 46.1 µM), actives largely listed as cytotoxic; 1.4% of 400,000 active; also: potency is read from the fitted curve at half-maximal effect; nearly all actives have a fitted effect of over 60% in size
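Screening of KB-3-1 cells (DMEM, 10% FBS, phenol-red free) ran from lowest to highest compound concentration; after 72 h at 37 °C viability was read luminescently and curves fitted.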
Giardia killer: Small Molecules that selectively kill Giardia lamblia: qHTS. Giardia lamblia trophozoite viability. activity change, % at 7.66 µM, hits read low. 0.15% of 340,000 active; in the data active = activity change below about -80%; inconclusive = between about -30% and that limit;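 also: parasites exposed to compound for two days anaerobically before the ATP read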
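Media and compound were dispensed first, then trophozoites at 100 cells/well; plates sat 48 hrs at 37 deg C without oxygen before ATP luminescence reagent was added and read after 15-30 min at room temperature.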
* marks the source's active call; other numbers are inactive results; i = inactive; ? = inconclusive; · = not tested or not shown; ! = not active in a repeat. Unless noted, calls follow the shape of the dose curve; as a rule, active = well fitted curve in the direction sought with a large enough effect; inconclusive = small, poorly fitted or top-dose-only effect, or another doubt; inactive = no such curve, though single readings can be large; an effect the other way counts as inactive or inconclusive. Unless noted, % is scaled to controls: 0 for no effect and ±100 for the full control effect.

SMILES	Nrf2 block	A549 viability	PI4K2A inh	KB-V1 MDR tox	KB-3-1 tox	Giardia killer
CCc1ccccc1NC(=O)c1cccc(N2C(=O)C3C4CCC(C4)C3C2=O)c1 (configuration not stated)	-12%	-8%	4	i	i	16
O=S(=O)(Nc1ccccc1N1CCOCC1)c1ccc(Cl)cc1	5%	1%	-3	?	i	4
Nc1c(-c2ccc(Cl)cc2)cnn1-c1cccc([N+](=O)[O-])c1	-9%	2%	0	?	?	-6
COC(=O)C[C@@H]1CC[C@@H]2[C@H](COc3ccc(NC(=O)Nc4c(C)noc4C)cc3C(=O)N2C)O1	·	·	3	·	·	·
COc1ccc(-c2cc([C@H]3[C@H]4C=CC[C@@H](C)[C@@H]4C(=O)N3Cc3ccccc3)ccc2F)cc1OC	?	-6%	5	?	16µM*	-13
Cc1cccc(N2CCN(C(=O)C3CCCN(S(=O)(=O)c4ccc(Br)s4)C3)CC2)c1C (configuration not stated)	10µM*	-6%	1	·	·	·
O=C(CSc1nnc(-c2ccccn2)n1-c1ccc(Cl)cc1)Nc1ccc(S(=O)(=O)Nc2nccs2)cc1	·	·	-2	·	·	·
O=C1CCCC2=C1C(c1cccs1)n1nc(SCc3ccccc3F)nc1N2 (configuration not stated)	18µM*	-27%	7	?	i	-6
CCOP(=O)(OCC)c1ccc2c(c1)C(=O)c1ccccc1-2	·	·	7	·	·	·
CC1CCN(c2c3c(nc4ncnn24)CCCC3)CC1	·	·	3	·	·	·
COc1ccc(C(C)=O)cc1COc1ccc(-n2cnnn2)cc1	·	13%	-8	21µM*	i	-3
N#Cc1nc(-c2ccc(OCc3ccccc3)cc2)oc1NCc1cccnc1	?	-10%	3	i	i	-16
CCOc1ccc(NC(=O)CCN2C(=S)NC(C)(C)CC2C)cc1 (configuration not stated)	4%	0%	-3	?	i	3
Nc1c(C(=O)NCCN2CCOCC2)c2nc3ccccc3nc2n1CCc1ccccc1	15µM*	-7%	0	23µM*	i	11
CCOC(=O)[C@H]1[C@H]2COc3ccc(Br)cc3[C@H]2N2C(=O)CN(Cc3ccc(Cl)cc3)C(=O)[C@@]12C	26µM*	-12%	-2	?	?	10
Cc1ccc(NC(=S)NNc2ncc(C(F)(F)F)cc2Cl)cc1	23µM*	-5%	2	i	?	-9
COc1ccc(Nc2nc3ccccc3nc2NS(=O)(=O)c2ccc(NC(C)=O)cc2)cc1	-18%	-7%	-4	i	i	1
O=C(c1ccc(CS(=O)Cc2ccccc2Cl)o1)N1CCN(c2ccccn2)CC1 (configuration not stated)	13%	0%	-3	18µM*	i	-6
Cc1ccc(S(=O)(=O)N2CCCCC2CCNC(=O)C(=O)NCC2CCCO2)cc1 (configuration not stated)	-20%	0%	3	5.8µM*	i	-12
CCc1ccc(C(=O)N2CCC(c3nc(-c4ccc(S(=O)(=O)N5CCCC5)cc4)no3)CC2)cc1	12µM*	-19%	0	·	·	·
CCOC(=O)N1C(=O)C[C@](Sc2ccc(OC)cc2)(C(=O)N2CCN(c3ncccn3)CC2)[C@H]1c1ccc(OC)cc1	·	·	1	·	·	·
CCn1c(CSc2nc(C)cc(C)n2)nnc1SCC(=O)Nc1ccccc1	2%	9%	0	21µM*	i	-10
O=C(Nc1ccc2oc(-c3cccnc3)nc2c1)c1ccc(-c2ccccc2)o1	13µM*	-6%	-5	·	·	·
Cn1nnnc1Sc1ncnc2scc(-c3ccccc3S(C)(=O)=O)c12	-18%	-2%	·	·	·	·
Cc1c(Cl)cccc1NC(=O)Nc1ccc2snnc2c1	21µM*	?	-4	?	?	·
SMILES	Nrf2 block	A549 viability	PI4K2A inh	KB-V1 MDR tox	KB-3-1 tox	Giardia killer
COc1ccc(C(=O)c2cc(C(C)=O)c(Nc3ccccc3)s2)cc1	-46%	-18%	0	16µM*	?	9
S=C(Nc1ccccc1Oc1ccccc1)Nc1cccc(Cl)c1Cl	0%	17%	6	21µM*	23µM*	0
CN(C)S(=O)(=O)c1ccc(C(=O)NCCSc2ccc(Br)cc2)cc1	21µM*	?	1	?	i	23
O=C(CCc1ccccc1)N[C@H]1[C@@H](OC(=O)c2cnccn2)CCC[C@]12C(=O)N(Cc1ccccc1)c1ccccc12	·	·	-3	·	·	·
CCc1ccc(S(=O)(=O)Nc2cccc(C3OCCCO3)c2)cc1	10µM*	-2%	-1	i	i	5
CC(=O)Nc1nc(-c2ccc3c(c2)CCN3C(=O)C2CC2)c(C)s1	?	2%	0	15µM*	?	32
Cn1c(=O)c([N+](=O)[O-])c(N2CCSCC2)c2ccccc21	-16%	-12%	-2	i	i	2
Oc1ccccc1C=NN1CCN(Cc2ccccc2)CC1	·	·	-3	·	·	·
Cn1c(N2CCN(C(c3ccccc3)c3ccccc3)CC2)nc2c1c(=O)[nH]c(=O)n2C	?	-18%	1	21µM*	?	0
S=C(NC1CC1)N1CCc2ccccc2C1	-2%	4%	1	i	i	3
Cc1ccc(NC(=O)c2ccc(OCc3c(C)noc3C)cc2)cc1C	18µM*	?	2	?	?	-2
CC(C)CCOC(=O)C[N+](C)(C)CCOC1CC2CCC1(C)C2(C)C (configuration not stated)	-19%	0%	5	i	i	11
COc1ccc(C)cc1NC(=O)c1cccc(-c2ccc(OC(C)=O)cc2)c1	16µM*	-24%	-2	?	i	-1
CC1CCN(S(=O)(=O)CCNC(=O)c2ccccc2)CC1	10%	-1%	8	13µM*	i	11
Cc1ccc2[nH]c(O)c(N=Nc3nc4ccccc4s3)c2c1	?	-22%	-6	13µM*	?	0
Cc1nc(C)n(CC(O)COc2ccc3ccccc3c2)n1 (configuration not stated)	20%	14%	-5	21µM*	i	-16
